# Many of the other results were omitted from the sample, so the strongest signals are more common in it than they were.
# B1: HBHA-Rv (Mycobacterium tuberculosum), P0A5P6 (protein)
# chain: MAENSNIDDIKAPLLAALGAADLALATVNELITNLRERAEETRTDTRSRVEESRARLTKLQEDLPEQLTELREKFTAEELRKAAEGYLEAATSRYNELVERGEAALERLRSQQSFEEVSARAEGYVDQAVELTQEALGTVASQTRAVGERAAKLVGIELPKKAAPAKKAAPAKKAAPAKKAAAKKAPAKKAAAKKVTQK
# Experiments:
# Assay in all cases: glycan array binding signal (z-score within array); higher = stronger binding
# Conditions in all cases: glycan notation: IUPAC condensed, linker removed
# Gal3S6S(b1-4)GlcNAc6S = target: Gal3S6S(b1-4)GlcNAc6S
# Summary of the method: (§1)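 The binding signal is a Z-score computed within each array. Data were drawn from 3228 arrays in the Consortium for Functional Glycomics database, restricted to those with a known protein sequence. Scores were averaged over arrays of the same protein sequence at different concentrations or buffers, and over linkers, and negative values can be taken as non-binding.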
# Gal6S(b1-4)Glc = target: Gal6S(b1-4)Glc
# Summary of the method: as §1
# Gal6S(b1-4)GlcNAc6S = target: Gal6S(b1-4)GlcNAc6S
# Summary of the method: as §1
# Glc(b1-6)Glc = target: Glc(b1-6)Glc
# Summary of the method: as §1
# [1] = target: GlcNAc(b1-2)[GlcNAc(b1-6)]Man(a1-6)[GlcNAc(b1-4)][GlcNAc(b1-2)Man(a1-3)]Man(b1-4)GlcNAc(b1-4)GlcNAc
# Summary of the method: as §1
# [2] = target: GlcNAc(b1-3)Gal(b1-4)GlcNAc(b1-2)Man(a1-3)[GlcNAc(b1-3)Gal(b1-4)GlcNAc(b1-2)Man(a1-6)]Man(b1-4)GlcNAc(b1-4)GlcNAc
# Summary of the method: as §1
# [3] = target: GlcNAc(b1-3)Gal(b1-4)GlcNAc(b1-2)Man(a1-3)[GlcNAc(b1-3)Gal(b1-4)GlcNAc(b1-2)Man(a1-6)]Man(b1-4)GlcNAc(b1-4)[Fuc(a1-6)]GlcNAc
# Summary of the method: as §1
# [4] = target: GlcNAc(b1-3)Gal(b1-4)GlcNAc(b1-3)Gal(b1-4)GlcNAc(b1-3)Gal(b1-4)GlcNAc(b1-2)Man(a1-3)[GlcNAc(b1-3)Gal(b1-4)GlcNAc(b1-3)Gal(b1-4)GlcNAc(b1-3)Gal(b1-4)GlcNAc(b1-2)Man(a1-6)]Man(b1-4)GlcNAc(b1-4)[Fuc(a1-6)]GlcNAc
# Summary of the method: as §1
# [5] = target: GlcNAc(b1-3)Gal(b1-4)GlcNAc(b1-3)Gal(b1-4)GlcNAc(b1-3)Gal(b1-4)GlcNAc(b1-2)[GlcNAc(b1-3)Gal(b1-4)GlcNAc(b1-3)Gal(b1-4)GlcNAc(b1-3)Gal(b1-4)GlcNAc(b1-6)]Man(a1-6)[GlcNAc(b1-3)Gal(b1-4)GlcNAc(b1-3)Gal(b1-4)GlcNAc(b1-3)Gal(b1-4)GlcNAc(b1-2)Man(a1-3)]Man(b1-4)GlcNAc(b1-4)[Fuc(a1-6)]GlcNAc
# Summary of the method: as §1
# GlcNAc(b1-4)GlcNAc = target: GlcNAc(b1-4)GlcNAc
# Summary of the method: as §1
# [6] = target: GlcNAc(b1-4)GlcNAc(b1-4)GlcNAc(b1-4)GlcNAc(b1-4)GlcNAc
# Summary of the method: as §1
# [7] = target: GlcNAc(b1-4)GlcNAc(b1-4)GlcNAc(b1-4)GlcNAc(b1-4)GlcNAc(b1-4)GlcNAc
# Summary of the method: as §1
# [8] = target: Kdn(a2-3)Gal(b1-4)[Fuc(a1-3)]GlcNAc
# Summary of the method: as §1
# [9] = target: Man(a1-2)Man(a1-3)[Man(a1-2)Man(a1-6)]Man(a1-6)[Man(a1-2)Man(a1-2)Man(a1-3)]Man(b1-4)GlcNAc(b1-4)GlcNAc
# Summary of the method: as §1
# [10] = target: Man(a1-2)Man(a1-6)[Man(a1-3)]Man(a1-6)[Man(a1-2)Man(a1-2)Man(a1-3)]Man(b1-4)GlcNAc(b1-4)GlcNAc
# Summary of the method: as §1
# [11] = target: Neu5Ac(a2-3)Gal(b1-3)GalNAc
# Summary of the method: as §1
# [12] = target: Neu5Ac(a2-3)Gal(b1-3)GlcNAc(b1-2)Man(a1-3)[Neu5Ac(a2-3)Gal(b1-3)GlcNAc(b1-2)Man(a1-6)]Man(b1-4)GlcNAc(b1-4)GlcNAc
# Summary of the method: as §1
# [13] = target: Neu5Ac(a2-3)Gal(b1-4)GlcNAc(b1-2)Man
# Summary of the method: as §1
# [14] = target: Neu5Ac(a2-3)Gal(b1-4)GlcNAc(b1-2)Man(a1-3)[Neu5Ac(a2-3)Gal(b1-4)GlcNAc(b1-2)Man(a1-6)]Man(b1-4)GlcNAc(b1-4)[Fuc(a1-6)]GlcNAc
# Summary of the method: as §1
# [15] = target: Neu5Ac(a2-3)Gal(b1-4)GlcNAc(b1-3)Gal(b1-4)GlcNAc(b1-2)Man(a1-3)[Neu5Ac(a2-3)Gal(b1-4)GlcNAc(b1-3)Gal(b1-4)GlcNAc(b1-2)Man(a1-6)]Man(b1-4)GlcNAc(b1-4)GlcNAc
# Summary of the method: as §1
# [16] = target: Neu5Ac(a2-3)Gal(b1-4)GlcNAc(b1-6)[Gal(b1-3)]GalNAc
# Summary of the method: as §1
# [17] = target: Neu5Ac(a2-3)Gal(b1-4)[Fuc(a1-3)]GlcNAc
# Summary of the method: as §1
# [18] = target: Neu5Ac(a2-3)Gal6S(b1-4)[Fuc(a1-3)]GlcNAc
# Summary of the method: as §1
# [19] = target: Neu5Ac(a2-6)Gal(b1-4)GlcNAc(b1-2)Man(a1-3)[Gal(b1-4)GlcNAc(b1-2)Man(a1-6)]Man(b1-4)GlcNAc(b1-4)GlcNAc
# Summary of the method: as §1
# [20] = target: Neu5Ac(a2-6)Gal(b1-4)GlcNAc(b1-2)Man(a1-3)[Neu5Ac(a2-3)Gal(b1-4)GlcNAc(b1-2)Man(a1-6)]Man(b1-4)GlcNAc(b1-4)GlcNAc
# Summary of the method: as §1
# [21] = target: Neu5Ac(a2-6)Gal(b1-4)GlcNAc(b1-2)Man(a1-6)[Man(a1-3)]Man(b1-4)GlcNAc(b1-4)GlcNAc
# Summary of the method: as §1
# [22] = target: Neu5Ac(a2-6)Gal(b1-4)GlcNAc(b1-3)Gal(b1-4)GlcNAc(b1-3)GalNAc
# Summary of the method: as §1
# [23] = target: Neu5Ac(a2-8)Neu5Ac(a2-3)[Gal(b1-3)GalNAc(b1-4)]Gal(b1-4)Glc
# Summary of the method: as §1
binder,measurement,setting,value
B1,glycan array binding signal (z-score),Gal3S6S(b1-4)GlcNAc6S,1.29
same,glycan array binding signal (z-score),Gal6S(b1-4)Glc,1.36
same,glycan array binding signal (z-score),Gal6S(b1-4)GlcNAc6S,0.203
same,glycan array binding signal (z-score),Glc(b1-6)Glc,0.495
same,glycan array binding signal (z-score),[1],-0.415
same,glycan array binding signal (z-score),[2],-0.423
same,glycan array binding signal (z-score),[3],-0.332
same,glycan array binding signal (z-score),[4],-0.455
same,glycan array binding signal (z-score),[5],-0.347
same,glycan array binding signal (z-score),GlcNAc(b1-4)GlcNAc,-0.292
same,glycan array binding signal (z-score),[6],4.22
same,glycan array binding signal (z-score),[7],3.44
same,glycan array binding signal (z-score),[8],-0.371
same,glycan array binding signal (z-score),[9],-0.264
same,glycan array binding signal (z-score),[10],1.09
same,glycan array binding signal (z-score),[11],1.62
same,glycan array binding signal (z-score),[12],-0.163
same,glycan array binding signal (z-score),[13],-0.023
same,glycan array binding signal (z-score),[14],-0.174
same,glycan array binding signal (z-score),[15],-0.297
same,glycan array binding signal (z-score),[16],-0.331
same,glycan array binding signal (z-score),[17],-0.199
same,glycan array binding signal (z-score),[18],0.273
same,glycan array binding signal (z-score),[19],-0.354
same,glycan array binding signal (z-score),[20],-0.42
same,glycan array binding signal (z-score),[21],-0.302
same,glycan array binding signal (z-score),[22],-0.379
same,glycan array binding signal (z-score),[23],1.55
